What all share (assay): log2 ratio of Biotin-Ahx-Ub-VS probe labelling (fragment/DMSO); higher = less target engagement (more negative = stronger competition), active = hit call of the paper (q ≤ 0.05, log2 ratio ≤ -1)
Conditions in all cases: compound concentration: 200 uM; treatment time: 3 h

One test has as its target T1, USP42 (UniProt Q9H9J4).
T1 sequence (whole entry): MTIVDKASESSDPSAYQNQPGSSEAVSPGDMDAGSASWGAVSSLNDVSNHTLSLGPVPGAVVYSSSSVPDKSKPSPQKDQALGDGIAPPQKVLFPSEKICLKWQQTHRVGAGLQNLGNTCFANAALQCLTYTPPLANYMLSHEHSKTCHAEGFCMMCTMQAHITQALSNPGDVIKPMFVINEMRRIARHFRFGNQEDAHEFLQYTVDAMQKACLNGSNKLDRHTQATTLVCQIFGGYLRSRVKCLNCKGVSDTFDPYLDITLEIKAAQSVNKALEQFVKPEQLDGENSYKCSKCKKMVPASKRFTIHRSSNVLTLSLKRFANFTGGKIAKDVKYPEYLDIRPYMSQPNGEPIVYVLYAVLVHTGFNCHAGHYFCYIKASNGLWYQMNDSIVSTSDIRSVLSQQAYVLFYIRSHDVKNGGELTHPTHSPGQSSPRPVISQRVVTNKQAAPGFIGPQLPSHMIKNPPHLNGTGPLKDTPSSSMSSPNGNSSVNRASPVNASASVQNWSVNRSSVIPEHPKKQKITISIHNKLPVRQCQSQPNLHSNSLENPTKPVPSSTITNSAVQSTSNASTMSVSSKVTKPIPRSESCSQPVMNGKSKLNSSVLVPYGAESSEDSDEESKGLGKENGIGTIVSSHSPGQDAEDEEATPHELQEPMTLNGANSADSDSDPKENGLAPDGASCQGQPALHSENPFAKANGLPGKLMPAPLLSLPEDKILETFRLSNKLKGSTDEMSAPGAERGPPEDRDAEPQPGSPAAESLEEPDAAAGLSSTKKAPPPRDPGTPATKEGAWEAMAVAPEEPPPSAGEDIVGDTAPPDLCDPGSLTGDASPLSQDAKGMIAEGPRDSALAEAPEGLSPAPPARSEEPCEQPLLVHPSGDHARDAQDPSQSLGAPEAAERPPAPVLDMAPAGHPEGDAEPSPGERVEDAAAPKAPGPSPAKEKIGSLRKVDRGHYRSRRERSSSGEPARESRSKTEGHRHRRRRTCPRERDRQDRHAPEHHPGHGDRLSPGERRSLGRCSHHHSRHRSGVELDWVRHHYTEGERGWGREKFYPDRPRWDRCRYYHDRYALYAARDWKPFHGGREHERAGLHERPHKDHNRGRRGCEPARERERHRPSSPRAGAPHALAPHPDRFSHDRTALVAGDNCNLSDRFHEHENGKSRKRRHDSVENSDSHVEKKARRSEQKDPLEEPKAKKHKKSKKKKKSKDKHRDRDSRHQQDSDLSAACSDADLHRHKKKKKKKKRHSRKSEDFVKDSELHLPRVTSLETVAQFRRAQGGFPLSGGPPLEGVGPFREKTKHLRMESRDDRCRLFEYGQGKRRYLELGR
The procedure, abridged: (§1)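 Labelled DUBs from HEK293T lysate were NeutrAvidin-enriched, digested with LysC and trypsin, and run by diaPASEF LC-MS/MS. Before that, each 495 µg sample in Tris/CHAPS/IGEPAL buffer with protease inhibitors was treated in triplicate with fragment at 200 µM or vehicle for 3 h, then with Biotin-Ahx-Ub-VS at 0.5 µM final for 1 h. Values are average log2 ratios of fragment over vehicle by unpaired t-test, based on global-median-normalised Spectronaut label-free quantities from proteins with ≥2 unique peptides.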

The target in the next test is USP46 (UniProt P62068). The procedure, abridged:
as §1

The target of another test is T2, USP47 (UniProt Q96K76).
T2 sequence (whole entry): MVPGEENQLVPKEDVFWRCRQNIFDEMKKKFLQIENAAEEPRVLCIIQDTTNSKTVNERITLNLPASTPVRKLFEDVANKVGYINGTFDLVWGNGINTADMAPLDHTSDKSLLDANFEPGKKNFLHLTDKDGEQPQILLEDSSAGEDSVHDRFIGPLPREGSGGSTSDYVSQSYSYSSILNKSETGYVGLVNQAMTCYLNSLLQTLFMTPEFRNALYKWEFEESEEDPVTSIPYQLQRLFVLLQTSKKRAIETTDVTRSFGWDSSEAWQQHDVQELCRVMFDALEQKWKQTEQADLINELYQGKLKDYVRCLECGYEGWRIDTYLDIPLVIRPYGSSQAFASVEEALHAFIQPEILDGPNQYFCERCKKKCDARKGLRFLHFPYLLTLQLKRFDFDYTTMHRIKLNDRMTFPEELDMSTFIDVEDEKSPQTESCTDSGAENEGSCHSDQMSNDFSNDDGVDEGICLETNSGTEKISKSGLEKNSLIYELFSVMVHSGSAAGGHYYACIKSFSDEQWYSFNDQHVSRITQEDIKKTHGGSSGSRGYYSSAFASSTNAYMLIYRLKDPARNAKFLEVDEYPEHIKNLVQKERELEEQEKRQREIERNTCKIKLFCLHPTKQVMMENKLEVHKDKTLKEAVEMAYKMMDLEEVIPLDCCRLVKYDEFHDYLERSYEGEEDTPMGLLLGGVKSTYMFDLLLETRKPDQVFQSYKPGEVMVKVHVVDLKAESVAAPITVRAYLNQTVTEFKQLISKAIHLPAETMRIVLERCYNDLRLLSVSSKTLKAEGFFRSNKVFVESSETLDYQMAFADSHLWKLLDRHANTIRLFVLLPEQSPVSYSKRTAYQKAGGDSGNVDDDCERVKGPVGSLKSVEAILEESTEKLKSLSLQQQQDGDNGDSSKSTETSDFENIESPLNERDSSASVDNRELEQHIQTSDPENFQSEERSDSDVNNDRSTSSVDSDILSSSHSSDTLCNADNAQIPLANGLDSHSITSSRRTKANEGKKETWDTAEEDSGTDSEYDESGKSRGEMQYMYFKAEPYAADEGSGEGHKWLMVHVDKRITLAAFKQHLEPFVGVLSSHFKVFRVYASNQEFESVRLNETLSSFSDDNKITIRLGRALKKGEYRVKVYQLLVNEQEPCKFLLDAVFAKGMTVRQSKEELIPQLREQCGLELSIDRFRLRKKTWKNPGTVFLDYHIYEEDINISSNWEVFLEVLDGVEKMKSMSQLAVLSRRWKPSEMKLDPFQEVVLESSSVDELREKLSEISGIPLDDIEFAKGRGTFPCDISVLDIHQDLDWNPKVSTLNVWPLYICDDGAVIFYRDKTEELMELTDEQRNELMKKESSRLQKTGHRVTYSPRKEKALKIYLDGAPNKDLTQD
In short, it runs like this: as §1

In another test the target is T3, USP48 (UniProt Q86UV5).
T3 sequence (whole entry): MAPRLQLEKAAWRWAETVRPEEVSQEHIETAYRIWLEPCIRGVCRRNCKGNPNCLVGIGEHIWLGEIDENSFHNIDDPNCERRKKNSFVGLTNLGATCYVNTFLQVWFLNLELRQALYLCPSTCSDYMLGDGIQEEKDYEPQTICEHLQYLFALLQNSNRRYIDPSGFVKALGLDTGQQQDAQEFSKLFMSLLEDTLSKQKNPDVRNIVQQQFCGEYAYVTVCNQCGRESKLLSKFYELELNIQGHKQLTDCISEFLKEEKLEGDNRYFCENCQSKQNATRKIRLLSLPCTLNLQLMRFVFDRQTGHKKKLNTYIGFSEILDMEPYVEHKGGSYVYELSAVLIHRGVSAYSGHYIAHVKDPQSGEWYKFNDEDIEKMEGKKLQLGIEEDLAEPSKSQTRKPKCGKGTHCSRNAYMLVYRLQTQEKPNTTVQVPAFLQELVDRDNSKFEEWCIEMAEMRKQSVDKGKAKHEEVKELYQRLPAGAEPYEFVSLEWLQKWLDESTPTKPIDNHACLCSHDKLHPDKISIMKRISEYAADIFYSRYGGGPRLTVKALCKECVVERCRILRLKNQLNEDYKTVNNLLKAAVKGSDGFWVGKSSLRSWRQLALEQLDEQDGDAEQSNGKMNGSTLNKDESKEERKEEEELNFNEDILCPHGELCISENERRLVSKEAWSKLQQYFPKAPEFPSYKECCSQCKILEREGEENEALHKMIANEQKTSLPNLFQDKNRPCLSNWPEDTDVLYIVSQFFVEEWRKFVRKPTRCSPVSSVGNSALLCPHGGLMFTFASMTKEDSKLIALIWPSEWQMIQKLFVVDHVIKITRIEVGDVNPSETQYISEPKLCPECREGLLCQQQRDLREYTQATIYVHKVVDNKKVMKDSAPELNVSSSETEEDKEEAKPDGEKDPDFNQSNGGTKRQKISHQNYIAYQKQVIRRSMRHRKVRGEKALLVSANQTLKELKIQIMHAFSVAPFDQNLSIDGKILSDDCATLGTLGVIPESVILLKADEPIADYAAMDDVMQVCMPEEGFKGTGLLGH
In short, it runs like this: as §1

The target of the next test is T4, USP5 (UniProt P45974).
T4 sequence (whole entry): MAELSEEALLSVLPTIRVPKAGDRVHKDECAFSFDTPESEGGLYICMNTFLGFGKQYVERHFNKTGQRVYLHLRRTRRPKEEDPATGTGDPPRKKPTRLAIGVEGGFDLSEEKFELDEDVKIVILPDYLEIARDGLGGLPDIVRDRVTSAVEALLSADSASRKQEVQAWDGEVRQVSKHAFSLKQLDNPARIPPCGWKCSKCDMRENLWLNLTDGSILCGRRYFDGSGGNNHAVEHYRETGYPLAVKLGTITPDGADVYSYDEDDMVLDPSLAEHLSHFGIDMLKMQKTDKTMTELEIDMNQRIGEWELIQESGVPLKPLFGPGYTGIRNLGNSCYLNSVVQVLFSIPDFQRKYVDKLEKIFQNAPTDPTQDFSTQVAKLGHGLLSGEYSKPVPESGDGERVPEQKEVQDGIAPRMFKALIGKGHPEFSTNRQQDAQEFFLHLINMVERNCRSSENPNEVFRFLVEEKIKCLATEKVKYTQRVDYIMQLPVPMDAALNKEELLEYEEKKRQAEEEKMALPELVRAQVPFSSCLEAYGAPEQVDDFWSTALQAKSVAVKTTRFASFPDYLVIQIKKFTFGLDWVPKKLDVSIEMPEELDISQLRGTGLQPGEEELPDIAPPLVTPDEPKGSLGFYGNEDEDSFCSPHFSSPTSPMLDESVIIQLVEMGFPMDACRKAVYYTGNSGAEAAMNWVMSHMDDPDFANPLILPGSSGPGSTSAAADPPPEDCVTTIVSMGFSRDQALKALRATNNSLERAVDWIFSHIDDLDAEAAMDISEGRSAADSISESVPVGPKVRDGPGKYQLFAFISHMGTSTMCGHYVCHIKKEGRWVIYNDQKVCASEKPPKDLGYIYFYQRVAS
In short, it runs like this: as §1

Another test has as its target USP54 (UniProt Q70EL1). In short, it runs like this:
as §1

A further test deals with USP7 (UniProt Q93009). In short, it runs like this: as §1
A further test deals with T5, USP8 (UniProt P40818).
T5 sequence (whole entry): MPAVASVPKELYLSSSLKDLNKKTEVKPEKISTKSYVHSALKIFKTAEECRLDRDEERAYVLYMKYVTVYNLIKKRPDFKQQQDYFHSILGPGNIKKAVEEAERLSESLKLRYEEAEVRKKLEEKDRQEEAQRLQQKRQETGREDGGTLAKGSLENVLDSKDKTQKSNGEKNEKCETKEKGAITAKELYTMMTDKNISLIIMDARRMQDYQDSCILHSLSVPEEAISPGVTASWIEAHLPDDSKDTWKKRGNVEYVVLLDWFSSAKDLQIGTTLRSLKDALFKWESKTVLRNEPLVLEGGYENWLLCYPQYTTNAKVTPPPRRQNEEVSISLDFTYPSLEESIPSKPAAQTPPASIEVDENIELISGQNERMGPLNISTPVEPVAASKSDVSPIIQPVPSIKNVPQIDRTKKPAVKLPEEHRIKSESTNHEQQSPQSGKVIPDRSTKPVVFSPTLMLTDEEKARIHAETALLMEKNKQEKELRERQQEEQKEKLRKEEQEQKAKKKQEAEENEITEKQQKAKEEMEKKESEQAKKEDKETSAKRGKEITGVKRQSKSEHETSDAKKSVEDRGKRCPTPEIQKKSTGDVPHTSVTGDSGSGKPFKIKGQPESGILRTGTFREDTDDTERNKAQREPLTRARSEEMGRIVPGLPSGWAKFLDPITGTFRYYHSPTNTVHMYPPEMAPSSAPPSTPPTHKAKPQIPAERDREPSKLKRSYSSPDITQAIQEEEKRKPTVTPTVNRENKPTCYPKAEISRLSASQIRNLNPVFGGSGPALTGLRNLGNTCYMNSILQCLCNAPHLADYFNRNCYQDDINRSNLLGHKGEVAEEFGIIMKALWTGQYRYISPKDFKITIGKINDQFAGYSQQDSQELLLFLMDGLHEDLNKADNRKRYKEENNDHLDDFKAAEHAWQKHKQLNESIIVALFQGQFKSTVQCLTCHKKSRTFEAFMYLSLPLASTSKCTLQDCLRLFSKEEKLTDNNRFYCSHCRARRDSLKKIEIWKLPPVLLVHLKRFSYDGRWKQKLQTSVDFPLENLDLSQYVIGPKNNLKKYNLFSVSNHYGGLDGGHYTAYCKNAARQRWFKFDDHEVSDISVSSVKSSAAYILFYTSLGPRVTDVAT
In short, it runs like this: as §1

The next test addresses USP9X (UniProt Q93008). The procedure, abridged: as §1
Another test deals with UniProt O00487. In short, it runs like this: as §1

A number with no mark means an inactive call.

Sequence of USP54 (Q70EL1 whole entry): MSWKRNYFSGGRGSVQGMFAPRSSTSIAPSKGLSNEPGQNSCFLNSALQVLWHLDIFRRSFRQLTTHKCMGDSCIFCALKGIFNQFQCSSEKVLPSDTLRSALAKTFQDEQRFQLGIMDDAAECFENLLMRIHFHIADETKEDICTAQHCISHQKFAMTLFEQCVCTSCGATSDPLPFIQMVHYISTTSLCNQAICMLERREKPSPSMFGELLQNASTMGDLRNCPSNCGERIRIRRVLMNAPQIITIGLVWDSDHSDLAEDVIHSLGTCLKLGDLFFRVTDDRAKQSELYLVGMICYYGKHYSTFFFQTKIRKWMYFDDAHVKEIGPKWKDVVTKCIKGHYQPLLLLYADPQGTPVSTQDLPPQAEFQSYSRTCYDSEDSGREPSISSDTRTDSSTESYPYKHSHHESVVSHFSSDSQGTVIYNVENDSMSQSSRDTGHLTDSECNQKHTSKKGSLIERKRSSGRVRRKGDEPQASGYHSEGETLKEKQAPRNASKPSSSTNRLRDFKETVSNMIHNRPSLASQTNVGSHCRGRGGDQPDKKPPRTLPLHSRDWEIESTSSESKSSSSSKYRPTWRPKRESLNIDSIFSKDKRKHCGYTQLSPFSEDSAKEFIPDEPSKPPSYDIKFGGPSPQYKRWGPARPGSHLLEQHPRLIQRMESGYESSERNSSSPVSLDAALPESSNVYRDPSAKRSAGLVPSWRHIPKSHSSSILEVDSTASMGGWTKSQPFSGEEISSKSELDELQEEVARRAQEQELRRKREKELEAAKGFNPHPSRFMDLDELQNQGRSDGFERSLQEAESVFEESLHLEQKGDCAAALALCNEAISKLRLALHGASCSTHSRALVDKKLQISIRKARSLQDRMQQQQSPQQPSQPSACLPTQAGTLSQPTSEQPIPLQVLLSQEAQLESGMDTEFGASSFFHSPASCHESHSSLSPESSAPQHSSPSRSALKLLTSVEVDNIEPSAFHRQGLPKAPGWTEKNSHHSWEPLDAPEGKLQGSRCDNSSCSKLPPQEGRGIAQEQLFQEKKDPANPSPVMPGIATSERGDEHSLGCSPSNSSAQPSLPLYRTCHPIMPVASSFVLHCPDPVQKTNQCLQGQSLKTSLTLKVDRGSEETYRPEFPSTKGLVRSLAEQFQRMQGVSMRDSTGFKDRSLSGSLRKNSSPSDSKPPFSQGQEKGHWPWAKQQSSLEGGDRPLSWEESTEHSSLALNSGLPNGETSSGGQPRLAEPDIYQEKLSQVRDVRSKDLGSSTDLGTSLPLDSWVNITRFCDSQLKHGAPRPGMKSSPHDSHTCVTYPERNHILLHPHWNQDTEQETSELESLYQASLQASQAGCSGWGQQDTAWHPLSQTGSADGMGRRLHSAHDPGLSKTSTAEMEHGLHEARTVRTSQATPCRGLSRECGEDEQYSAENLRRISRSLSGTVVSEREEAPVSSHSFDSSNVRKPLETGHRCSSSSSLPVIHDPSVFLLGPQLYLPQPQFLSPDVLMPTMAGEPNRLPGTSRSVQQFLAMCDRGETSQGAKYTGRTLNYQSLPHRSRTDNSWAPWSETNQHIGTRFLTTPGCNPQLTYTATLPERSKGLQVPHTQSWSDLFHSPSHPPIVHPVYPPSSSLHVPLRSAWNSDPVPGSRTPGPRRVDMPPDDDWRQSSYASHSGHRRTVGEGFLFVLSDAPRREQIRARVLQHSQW
Sequence of UniProt O00487 (O00487 whole entry): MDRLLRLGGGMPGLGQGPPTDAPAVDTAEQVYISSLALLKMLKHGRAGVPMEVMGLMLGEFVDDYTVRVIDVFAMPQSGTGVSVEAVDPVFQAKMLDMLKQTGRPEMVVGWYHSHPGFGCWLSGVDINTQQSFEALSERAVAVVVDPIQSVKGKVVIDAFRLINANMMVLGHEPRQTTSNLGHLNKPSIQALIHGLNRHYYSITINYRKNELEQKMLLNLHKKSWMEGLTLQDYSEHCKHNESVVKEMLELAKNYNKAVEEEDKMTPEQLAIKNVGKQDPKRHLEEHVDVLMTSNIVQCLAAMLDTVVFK
Sequence of USP7 (Q93009 whole entry, looked up): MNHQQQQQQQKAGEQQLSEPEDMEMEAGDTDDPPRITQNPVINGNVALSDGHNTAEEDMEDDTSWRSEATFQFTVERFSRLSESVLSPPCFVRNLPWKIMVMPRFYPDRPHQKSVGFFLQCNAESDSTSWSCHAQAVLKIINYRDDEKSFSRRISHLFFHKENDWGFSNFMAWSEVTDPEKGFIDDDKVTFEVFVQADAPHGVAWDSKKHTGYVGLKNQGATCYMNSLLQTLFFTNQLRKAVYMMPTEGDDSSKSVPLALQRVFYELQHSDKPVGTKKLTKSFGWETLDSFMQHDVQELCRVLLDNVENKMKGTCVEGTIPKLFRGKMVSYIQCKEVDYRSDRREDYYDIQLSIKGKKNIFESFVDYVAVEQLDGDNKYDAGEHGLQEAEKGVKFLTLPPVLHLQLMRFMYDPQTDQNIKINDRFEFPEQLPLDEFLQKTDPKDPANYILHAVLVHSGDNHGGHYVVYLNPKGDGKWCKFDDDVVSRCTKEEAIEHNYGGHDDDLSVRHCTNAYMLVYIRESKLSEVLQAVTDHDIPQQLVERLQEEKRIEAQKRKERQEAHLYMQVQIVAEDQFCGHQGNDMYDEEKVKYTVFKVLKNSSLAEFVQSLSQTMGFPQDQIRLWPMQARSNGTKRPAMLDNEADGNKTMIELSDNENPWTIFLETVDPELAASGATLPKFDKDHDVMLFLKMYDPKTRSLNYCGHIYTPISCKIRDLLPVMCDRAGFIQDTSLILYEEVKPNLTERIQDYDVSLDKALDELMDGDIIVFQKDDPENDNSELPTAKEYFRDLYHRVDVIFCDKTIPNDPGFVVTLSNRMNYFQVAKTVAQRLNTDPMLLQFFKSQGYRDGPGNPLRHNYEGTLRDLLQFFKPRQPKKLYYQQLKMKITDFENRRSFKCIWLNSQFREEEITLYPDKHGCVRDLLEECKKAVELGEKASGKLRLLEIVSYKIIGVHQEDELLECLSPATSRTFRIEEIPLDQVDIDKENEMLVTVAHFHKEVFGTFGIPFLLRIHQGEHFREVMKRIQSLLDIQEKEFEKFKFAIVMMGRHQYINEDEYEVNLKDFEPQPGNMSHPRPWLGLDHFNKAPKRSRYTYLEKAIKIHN
Sequence of USP46 (P62068 whole entry): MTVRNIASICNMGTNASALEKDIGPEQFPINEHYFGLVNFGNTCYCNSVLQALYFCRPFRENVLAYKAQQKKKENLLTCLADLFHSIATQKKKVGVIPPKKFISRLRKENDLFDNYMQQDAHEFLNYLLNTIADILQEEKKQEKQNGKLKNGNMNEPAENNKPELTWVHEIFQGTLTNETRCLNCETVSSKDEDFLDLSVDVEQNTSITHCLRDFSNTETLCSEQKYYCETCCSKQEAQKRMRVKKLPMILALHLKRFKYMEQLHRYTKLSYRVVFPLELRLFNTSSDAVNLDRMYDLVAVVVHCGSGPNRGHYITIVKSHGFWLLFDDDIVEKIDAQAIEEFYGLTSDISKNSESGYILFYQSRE

For the compound `O=C(CCl)N1CCCN(C(=O)c2ccc(Cl)cc2)CC1`, the “log2 ratio of Biotin-Ahx-Ub-VS probe labelling” value (“log2 ratio” below) was -0.0422 with USP42; -0.129 in the test with USP46; -0.76 with USP47; -1.16 (active) in the test with USP48; 0.0155 with USP5; 0.842 with USP54. Further, the “log2 ratio” value in the test with USP7 was -1.18 (active); with USP8, -0.354; with USP9X, -0.318; with UniProt O00487, 0.0259.

On to `Cc1nc(CN2CCCN(C(=O)CCl)CC2)no1.Cl`, for which the “log2 ratio” value is 0.102 in the test with USP42; 0.0734 with USP46; -0.095 with USP47; 0.261 with USP48; -0.016 in the test with USP5; -0.482 with USP54. Besides, the “log2 ratio” value in the test with USP7 was -0.0348; with USP8, 0.237; in the test with USP9X it was 0.101; with UniProt O00487, 0.118.

(Values after the supplement of paper PMC11732987, “Enantioselective OTUD7B fragment discovery through chemoproteomics screening and high-throughput optimisation” (Communications Chemistry, 2025).)
